Screen size: about 59,000 compounds; about 6,500 (11%) were called active. Another 15% or so got no clear call; they are omitted. Cut-off read from the data, not from the text of the source: active = max dye-equivalent concentration above about 10 nM; inconclusive = mostly about 1.1 nM to 9.6 nM; inactive = weaker than that. The list comes from a sample in which actives are over-represented; it also holds similar structures and randomly drawn compounds.
Test: qHTS Assay for Spectroscopic Profiling in A350 Spectral Region
Conditions: Compound autofluorescence, 340/450 nm, Alexa 350 dye-equivalents; hits give high values
Source text: NIH Molecular Libraries Screening Centers Network [MLSCN]
NIH Chemical Genomics Center [NCGC]
Occasionally, the artifactual effect may originate from the compounds own spectral or other biophysical properties which generally tend to track its assay concentration. Pre-screening/profiling the library with respect to the compounds spectral properties should help one exclude false positives early on. While the most informative fluorescent profiling data set is obtained by performing a full excitation and emission scan of each well by using a monochromator-based plate reader, such an approach is practical only on a very limited scale as scanning each well requires long time. An alternative approach, applied here, is to perform plate reader scans using selected excitation and emission wavelength pairs to generate a multidimensional relational database that correlates compound concentration and the respective relative fluorescence intensity at a given wavelength set. A standard curve of Alexa 350 (A 350) present on each plate as six-point concentration series, was used to compute a normalized fluorescence response, termed dye-equivalent concentration, for each compound at each concentration.
NCGC Assay Protocol Summary:
100 mM Tris buffer, pH 8.0
The wells in columns 1 through 4 of a Kalypsys polypropylene 1536-well compound plate were filled with standard solutions of fluorophore corresponding to the spectral region of interest. Solutions of A 350 were placed in the following wells: I1, J1: 3 mM, I2, J2: 300 uM, I3, J3: 30 uM, I4, J4: zero (DMSO), K1, L1: 3 uM, K2, L2: […], K3, L3: 300 nM, K4, L4: zero (DMSO).
Six uL of buffer were dispensed to 1536-well Greiner black plates. Compounds and dye standards (23 nL) were transferred via Kalypsys PinTool. The plates were incubated for 15 min at room temperature, and then read on ViewLux (Perkin-Elmer) High-throughput CCD imager using 340 nm and 450 nm excitation and emission filter set.
Keywords: NIH Roadmap, MLSCN, MLI, MLSMR, qHTS, NCGC, A350, A-350, Fluorescent Profiling.

| SMILES | max dye-equivalent concentration |
| --- | --- |
| CCc1ccc(-c2nnn(Cc3nn[nH]n3)n2)cc1 | inactive |
| CC(C)(CSc1nncn1/N=C/c1ccco1)NS(=O)(=O)c1ccc(Cl)cc1 | inactive |
| O=C(CN1CCN(S(=O)(=O)/C=C/c2ccccc2)CC1)NC(=O)NCc1ccco1 | inactive |
| Cc1cc(Cl)c(S(=O)(=O)Nc2ccc3c(c2)OCCO3)cc1OCC(N)=O | inactive |
| Cc1cc(C)c2cc(CN(Cc3cccs3)Cc3nnnn3CC3CCCO3)c(=O)[nH]c2c1 (stereo not drawn) | inactive |
| O=C1CC2(CCCCC2)Oc2ccc(OCC(=O)N3CCOCC3)cc21 | 1100 nM (active) |
| Cn1c(=O)cc(SCC(=O)N2CCCC2)c2cc(Cl)ccc21 | 12 nM (active) |
| COCCn1nnnc1CN1CCC(NC(=O)Nc2cccc(OC)c2)CC1 | inactive |
| CCOc1ccc2nc(N3CCCN(C(=O)Nc4ccccc4C)CC3)c(C#N)cc2c1 | 16 nM (active) |
| CC(=O)Nc1cccc(NC(=O)c2c(-c3ccccc3)noc2C)c1 | inactive |
| CCOC(=O)c1sc(NC(=O)c2cc(S(=O)(=O)N3CCOCC3)ccc2C)nc1C | inactive |
| COc1ccc(N2CCN(C(c3cc4ccc(C)cc4[nH]c3=O)c3nnnn3C3CCCC3)CC2)cc1 (stereo not drawn) | inactive |
| COc1ccc(OCC(=O)OCCN(C)C)cc1 | inactive |
| COc1ccccc1CNc1cc(-c2ccccc2CN(C)C)ncn1 | inactive |
| O=C(Cn1nc(C(F)(F)F)c2c1CCC2)NCc1ccc(F)cc1 | inactive |
| C=CCSC1=C(C#N)C(c2cc(Br)c(O)c(OC)c2)CC(=O)N1 (stereo not drawn) | inactive |
| COc1cccc(-c2cc3nc4c(c(N5CCC6(CC5)OCCO6)n3n2)CCCC4)c1 | 130 nM (active) |
| CS(=O)(=O)N1CCC[C@@]2(CCN(c3ccncc3)C2)C1 | inactive |
| CC(=O)c1ccc(N2C(=NC(=O)C(C)C)SC3CS(=O)(=O)CC32)cc1 (stereo not drawn) | inactive |
| Clc1cccc(-c2nc3nc4ccccc4nc3n2Cc2ccco2)c1 | 150 nM (active) |
| Cc1cc2c(cc1C)NC(c1ccccn1)C1=C(CC(C)(C)CC1=O)N2 (stereo not drawn) | inactive |
| Fc1ccc2nc(-c3ccccc3)nc(SCc3nnc(-c4ccccc4)o3)c2c1 | 38 nM (active) |
| CC1CCN(Cc2nc3c(c(=O)n(C)c(=O)n3C)n2CCc2ccccc2)CC1 | inactive |

| SMILES | max dye-equivalent concentration |
| --- | --- |
| COc1ccc(CCNS(=O)(=O)c2ccc(C(=O)NCc3ccco3)cc2)cc1OC | inactive |
| CCCCCNC(=O)Cc1ccc(OC)cc1 | inactive |
| Cc1ccc(S(=O)(=O)c2nc(NCCCn3ccnc3)sc2Cl)cc1 | inactive |
| NC1(C(=O)OCc2ccccc2)CCCC1 | inactive |
| O=C(CN1C2CCC1CC(NC(=O)C1CC1)C2)NCc1ccccc1 (stereo not drawn) | inactive |
| Cc1ccccc1CSc1nnc(-c2ccccn2)n1N | inactive |
| CCOC(=O)N1CCN(CC(=O)n2c(C)c(C)c3ccccc32)CC1 | inactive |
| CCOC(=O)Cn1c(SC)nc2sc3c(c2c1=O)CC(C)(C)OC3 | inactive |
| CCC1(C)Cc2c(sc3nc4n(c(=O)c23)CCCS4)CO1 (stereo not drawn) | 56 nM (active) |
| Cc1ccc(C(c2nnnn2CS(=O)(=O)c2ccc(C)cc2)N2CCC(C(N)=O)CC2)cc1 (stereo not drawn) | inactive |
| Cc1ccc(NC(=O)C2CC(c3ccc(F)cc3)=NO2)cc1 (stereo not drawn) | inactive |
| CC(C)CCNc1nc(N2CCCC2)c2c(c1C#N)CCN(C)C2 | 33 nM (active) |
| CN(C)CCSS(=O)(=O)O | inactive |
| CCCN1CCN(CCCNC(=O)CN2C(=O)COc3ccccc32)CC1 | inactive |
| COc1ccc(-n2c(C)nc3c(cnn3-c3ccccc3)c2=O)cc1 | inactive |
| c1ccc(CCn2nnnc2CN2CCN(C3CCCC3)CC2)cc1 | inactive |
| COc1cc(-c2nnc(Cn3cc(C(F)(F)F)ccc3=O)o2)cc(OC)c1OC | inactive |
| CCOC(=O)N1CCN(C(=O)C2CCN(S(C)(=O)=O)CC2)CC1 | inactive |
| Cc1c(C)c2c(c(C)c1O)CC[C@@](C)(CN1CCN(c3cc(N4CCCC4)nc(N4CCCC4)n3)CC1)O2 | 11 nM (active) |
| COc1ccc(CCNC(=O)CSc2nc(C)nc3c2oc2ccccc23)cc1OC | inactive |
| CCCCN(CC)CCCNC(=O)CS(=O)(=O)Cc1nc(-c2cccc(OC)c2)oc1C | inactive |
| NC(=O)C1(N2CCCCC2)CCN(C(=O)c2ccc(C#Cc3ccccc3)o2)CC1 | inactive |
| CCCCOc1ccccc1/C=c1/sc2nc(-c3oc4ccccc4c3C)nn2c1=O | inactive |

| SMILES | max dye-equivalent concentration |
| --- | --- |
| O=C(CSc1nnc(-c2cccs2)n1Cc1ccco1)c1ccc2c(c1)OCO2 | inactive |
| Nc1cc(=O)nc(SCc2ccccc2)n1Cc1ccco1 | inactive |
| CCOc1ccc2[nH]c(=O)c(CN(CCCO)C(C)=O)cc2c1 | 290 nM (active) |
| CCCCCC(=O)Nc1ccc2oc(-c3ccncc3)nc2c1 | 29 nM (active) |
| COc1ccccc1CNc1ccnc(-c2c(C)noc2C)n1 | inactive |
| CCc1nnc(NS(=O)(=O)c2ccc(NS(=O)(=O)c3ccccc3)cc2)s1 | inactive |
| COC(=O)c1ccccc1NC(=O)C1CCN(S(=O)(=O)c2cc(OC)ccc2OC)CC1 | inactive |
| CCN1CCN(c2ncnc3c2oc2nc(C)c4c(c23)CC(C)(C)OC4)CC1 | inactive |
| CCc1c(C)nc2ncnn2c1N1CCC(C(=O)NCc2ccc3c(c2)OCO3)CC1 | inactive |
| O=C(Nc1c(-c2ccccc2)nc2c(Br)cc(Br)cn12)c1ccco1 | inactive |
| COc1ccc(-c2nc3cnc(Oc4ccccc4)nc3n(Cc3cccs3)c2=O)cc1 | 12 nM (active) |
| CCCCOc1ccc(Cl)cc1CSc1nncn1N | inactive |
| CCn1cc(C(=O)N2CCN(Cc3ccc4c(c3)OCO4)CC2)c2cc(OC)c(OC)cc2c1=O | inactive |
| NCCNCC1CCNCC1 | inactive |
| N#C/C(=C\c1ccc(O)c(O)c1)C(=O)NCc1ccccc1 | inactive |
| COC(=O)c1sc(=S)n(-c2ccccc2)c1N | inactive |
| COc1ccc2oc(=O)c(C(=O)N3CCCc4ccccc43)cc2c1 | inactive |
| CC(CN1CCCCC1)OC(=O)c1ccccc1Cl (stereo not drawn) | inactive |
| Fc1ccc2nc(N3CCCCC3)sc2c1 | inactive |
| CCCn1nnc2sc3c(c2c1=O)CCC(C)C3 (stereo not drawn) | 32 nM (active) |
| Cc1cc(NC(=O)Cn2nc(C(F)(F)F)c3c2CCCC3)no1 | inactive |
| Cc1ccc(S(=O)(=O)N2CCC(C(=O)N[C@@H](C)C(=O)NCc3ccccc3)CC2)cc1 | inactive |

Reference: PubChem BioAssay AID590 (National Center for Advancing Translational Sciences (NCATS), 2007)
